Records with an inconclusive call do not appear. The source made the active and inactive calls. The call rests on the fitted dose curve; in most records, active means well fitted curve in the direction sought with a large enough effect; inconclusive means small, poorly fitted or top-dose-only effect, or another doubt; inactive means no such curve, though single readings can be large; an effect the other way counts as inactive or inconclusive.
Experiments:
[1] = qHTS of pediatric cancer cell lines to identify multiple opportunities for drug repurposing: Primary screen for A673 cells (AID 1347092); further: nearly all actives have a fitted effect of over 45% in size; further: potency means the concentration at half of the fitted maximal effect
In short: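 Titration-based qHTS on A673 cells: MIPE compounds spanned 11 points (0.78 nM to 46 µM final), NPC compounds 8 points (0.59 nM to 46 µM final). Viability after 48 h was measured by ATP luminescence.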

[2] = qHTS of pediatric cancer cell lines to identify multiple opportunities for drug repurposing: Primary screen for SK-N-MC cells (AID 1347093); further: potency means the concentration at half of the fitted maximal effect
In short: (§1)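 Metabolically active cells were quantified by ATP-dependent luminescence (CellTiter-Glo, 15 min at room temperature) following 48 h treatment. Cells had been plated at 500-1,000 per well and settled for 5 h beforehand.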

[3] = qHTS of pediatric cancer cell lines to identify multiple opportunities for drug repurposing: Primary screen for BT-37 cells (AID 1347094); further: potency means the concentration at half of the fitted maximal effect
In short: (§2)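 Cells plated at 500-1,000/well in growth medium, compounds added after 5 h. MIPE tested at 11 points (from 0.78 nM), NPC at 8 points (from 0.59 nM). CellTiter-Glo luminescence after 48 h; concentration-response curves from primary screen.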

[4] = qHTS of pediatric cancer cell lines to identify multiple opportunities for drug repurposing: Primary screen for NB-EBc1 cells (AID 1347095); further: potency means the concentration at half of the fitted maximal effect
In short: as §2

[5] = qHTS of pediatric cancer cell lines to identify multiple opportunities for drug repurposing: Primary screen for U-2 OS cells (AID 1347096); further: nearly all actives have a fitted effect of over 50% in size
In short: (§3)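 Cells (500-1,000/well) in growth media were settled 5 h at 37 degrees C, then given compounds for 48 h. Viability was read as CellTiter-Glo luminescence. Primary runs used MIPE at 11 points (0.78 nM-46 µM) and NPC at 8 points (0.59 nM-46 µM); follow-ups used 11 points.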

[6] = qHTS of pediatric cancer cell lines to identify multiple opportunities for drug repurposing: Primary screen for Saos-2 cells (AID 1347097); further: nearly all actives have a fitted effect of over 40% in size
In short: as §2

[7] = qHTS of pediatric cancer cell lines to identify multiple opportunities for drug repurposing: Primary screen for NB1643 cells (AID 1347099); further: nearly all actives have a fitted effect of over 50% in size; further: potency means the concentration at half of the fitted maximal effect
In short: as §2

[8] = qHTS of pediatric cancer cell lines to identify multiple opportunities for drug repurposing: Primary screen for BT-12 cells (AID 1347101); further: nearly all actives have a fitted effect of over 25% in size; further: potency means the concentration at half of the fitted maximal effect
In short: (§4)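 Cells (500-1,000/well) rested 5 h, then received compounds for 48 h; metabolically active cells were measured by CellTiter-Glo luminescence. Final concentrations spanned up to 46 µM (MIPE, 11-point) or 0.59 nM-46 µM (NPC, 8-point) in primary screens, 11-point in follow-ups.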

[9] = qHTS of pediatric cancer cell lines to identify multiple opportunities for drug repurposing: Primary screen for Rh18 cells (AID 1347102); further: nearly all actives have a fitted effect of over 65% in size
In short: as §3

[10] = qHTS of pediatric cancer cell lines to identify multiple opportunities for drug repurposing: Primary screen for OHS-50 cells (AID 1347103); further: nearly all actives have a fitted effect of over 40% in size; further: potency means the concentration at half of the fitted maximal effect
In short: as §4

[11] = qHTS of pediatric cancer cell lines to identify multiple opportunities for drug repurposing: Primary screen for RD cells (AID 1347104); further: nearly all actives have a fitted effect of over 55% in size; further: potency means the concentration at half of the fitted maximal effect
In short: as §2

[12] = qHTS of pediatric cancer cell lines to identify multiple opportunities for drug repurposing: Primary screen for MG 63 (6-TG R) cells (AID 1347105); further: nearly all actives have a fitted effect of over 50% in size; further: potency means the concentration at half of the fitted maximal effect
In short: as §2

[13] = qHTS of pediatric cancer cell lines to identify multiple opportunities for drug repurposing: Primary screen for control Hh wild type fibroblast cells (AID 1347106); further: nearly all actives have a fitted effect of over 55% in size; further: potency means the concentration at half of the fitted maximal effect
In short: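 Viability after 48 h compound treatment at 37C, 500-1,000 cells/well, read as ATP luminescence with CellTiter-Glo. Primary screens used 11-point (MIPE, 0.78 nM-46 µM) or 8-point (NPC, 0.59 nM-46 µM) final concentrations; follow-up screens used 11-point dilutions.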

[14] = qHTS of pediatric cancer cell lines to identify multiple opportunities for drug repurposing: Primary screen for Rh30 cells (AID 1347107); further: series mostly up to about 46 µM; nearly all actives have a fitted effect of over 75% in size
In short: as §3

[15] = qHTS of pediatric cancer cell lines to identify multiple opportunities for drug repurposing: Primary screen for Rh41 cells (AID 1347108); further: nearly all actives have a fitted effect of over 70% in size; further: potency means the concentration at half of the fitted maximal effect
In short: as §2

[16] = qHTS of pediatric cancer cell lines to identify multiple opportunities for drug repurposing: Primary screen for SK-N-SH cells (AID 1347098); further: nearly all actives have a fitted effect of over 65% in size; further: potency means the concentration at half of the fitted maximal effect
In short: as §4

[17] = qHTS of pediatric cancer cell lines to identify multiple opportunities for drug repurposing: Primary screen for LAN-5 cells (AID 1347100); further: potency means the concentration at half of the fitted maximal effect
In short: as §3

[18] = qHTS of pediatric cancer cell lines to identify multiple opportunities for drug repurposing: Confirmatory screen for NB1643 cells (AID 1347109); further: nearly all actives have a fitted effect of over 45% in size
In short: as §3

[19] = qHTS of pediatric cancer cell lines to identify multiple opportunities for drug repurposing: Confirmatory screen for A673 cells (AID 1347110);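 further: potency means the concentration at half of the fitted maximal effect; cells exposed to compound for 48 h before the viability read; nearly all actives have a fitted effect of over 65% in size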
In short: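 Forty-eight-hour viability assay. Follow-up compounds ran at 11-point dilutions; positive control bortezomib at 2.3 uM final, neutral control DMSO.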

[20] = qHTS of pediatric cancer cell lines to identify multiple opportunities for drug repurposing: Confirmatory screen for SK-N-MC cells (AID 1347111);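 further: cells exposed to compound for 48 h before the readout; nearly all actives have a fitted effect of over 70% in size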
In short: as §1

Measured: Potency

CCN(CC)CCOC(=O)c1ccc(N)cc1
inactive: [1] | [2] | [3] | [4] | [5] | [6] | [7] | [8] | [9] | [10] | [11] | [12] | [13] | [14] | [15]

O=C(O)c1cc(O)c2c(c1)C(=O)c1cccc(O)c1C2=O
inactive: [1] | [3] | [5] | [16] | [17] | [9] | [10] | [11] | [13]
active: [2] 19.1 µM | [4] 38.2 µM

CC(=NNC(=S)N1CCC1)c1ccccn1
inactive: [5] | [6] | [18] | [20]
active: [1] 3.7 nM | [2] 0.0013 µM | [3] 0.0054 µM | [4] 0.0166 µM | [7] 0.001 µM | [17] 0.935 µM | [11] 0.003 µM | [12] 23.5 nM | [13] 166 nM | [19] 23.3 µM

CC(=O)N[C@@H](CS)C(=O)O
inactive: [1] | [2] | [3] | [4] | [5] | [16] | [7] | [17] | [8] | [9] | [11] | [12] | [13] | [14] | [15]

COc1cc(O)c2c(c1)C(=O)c1cc(C)cc(O)c1C2=O
inactive: [1] | [2] | [3] | [4] | [5] | [16] | [7] | [17] | [8] | [9] | [10] | [11] | [13]

CC(C)=CC[C@@H](O)C1=CC(=O)c2c(O)ccc(O)c2C1=O
inactive: [5]
active: [1] 935 nM | [2] 1.05 µM | [3] 13.7 µM | [4] 0.743 µM | [16] 6.81 µM | [7] 3.32 µM | [17] 14.8 µM | [8] 17.2 µM | [10] 10.9 µM | [11] 26.4 µM

CC(C)(C)c1cc(C(=O)O)c(NC(=O)Nc2ccc3[nH]ncc3c2)s1
active: [2] 23.5 µM | [7] 23.5 µM
inactive: [1] | [3] | [4] | [5] | [16] | [17] | [8] | [9] | [10] | [12] | [13]

CC(C)C(=O)Oc1ccc(CO)cc1[C@H](CCN(C(C)C)C(C)C)c1ccccc1
inactive: [1] | [2] | [3] | [4] | [5] | [6] | [17] | [9] | [11] | [12] | [13] | [14]

C[C@@H](O)[C@H]1C(=O)N2C(C(=O)O)=C(S[C@@H]3CN[C@H](C(=O)N(C)C)C3)[C@H](C)[C@H]12
inactive: [1] | [2] | [3] | [4] | [5] | [16] | [7] | [17] | [8] | [9] | [10] | [11] | [12] | [13] | [14] | [15]

OC[C@@H](O)[C@H](O)[C@H](O)[C@@H](O)CO
inactive: [1] | [2] | [3] | [4] | [5] | [16] | [7] | [9] | [10] | [11] | [12] | [13] | [14] | [15]

Cc1cnc(C(=O)O)c[n+]1[O-]
inactive: [1] | [2] | [3] | [4] | [5] | [6] | [7] | [8] | [9] | [10] | [11] | [12] | [13] | [14]

O=c1c(-c2ccc(O)cc2)coc2cc(OC3O[C@H](CO)[C@H](O)[C@H](O)[C@H]3O)cc(O)c12 (stereo partly specified)
active: [1] 2960 nM | [2] 2.96 µM | [3] 21.7 µM | [4] 18.7 µM | [16] 9.61 µM | [11] 6.62 µM | [15] 8.33 µM
inactive: [5] | [10]

CCN1CCC[C@H]1CNC(=O)c1cc(S(N)(=O)=O)ccc1OC
inactive: [1] | [2] | [3] | [4] | [5] | [16] | [7] | [17] | [9] | [10] | [11] | [13] | [14] | [15]

From PubChem BioAssay (NCATS)
